Source: the supplement of paper PMC11732987, “Enantioselective OTUD7B fragment discovery through chemoproteomics screening and high-throughput optimisation” (Communications Chemistry, 2025)

What was measured:
Test in all cases: log2 ratio of Biotin-Ahx-Ub-VS probe labelling (fragment/DMSO); higher = less target engagement (more negative = stronger competition), active = hit call of the paper (q ≤ 0.05, log2 ratio ≤ -1)
Conditions in all cases: compound concentration: 200 uM; treatment time: 3 h
[1] = molecular target: USP34 (UniProt Q70CQ2)
Chain of USP34 (Q70CQ2 whole entry, the tested form may be a part): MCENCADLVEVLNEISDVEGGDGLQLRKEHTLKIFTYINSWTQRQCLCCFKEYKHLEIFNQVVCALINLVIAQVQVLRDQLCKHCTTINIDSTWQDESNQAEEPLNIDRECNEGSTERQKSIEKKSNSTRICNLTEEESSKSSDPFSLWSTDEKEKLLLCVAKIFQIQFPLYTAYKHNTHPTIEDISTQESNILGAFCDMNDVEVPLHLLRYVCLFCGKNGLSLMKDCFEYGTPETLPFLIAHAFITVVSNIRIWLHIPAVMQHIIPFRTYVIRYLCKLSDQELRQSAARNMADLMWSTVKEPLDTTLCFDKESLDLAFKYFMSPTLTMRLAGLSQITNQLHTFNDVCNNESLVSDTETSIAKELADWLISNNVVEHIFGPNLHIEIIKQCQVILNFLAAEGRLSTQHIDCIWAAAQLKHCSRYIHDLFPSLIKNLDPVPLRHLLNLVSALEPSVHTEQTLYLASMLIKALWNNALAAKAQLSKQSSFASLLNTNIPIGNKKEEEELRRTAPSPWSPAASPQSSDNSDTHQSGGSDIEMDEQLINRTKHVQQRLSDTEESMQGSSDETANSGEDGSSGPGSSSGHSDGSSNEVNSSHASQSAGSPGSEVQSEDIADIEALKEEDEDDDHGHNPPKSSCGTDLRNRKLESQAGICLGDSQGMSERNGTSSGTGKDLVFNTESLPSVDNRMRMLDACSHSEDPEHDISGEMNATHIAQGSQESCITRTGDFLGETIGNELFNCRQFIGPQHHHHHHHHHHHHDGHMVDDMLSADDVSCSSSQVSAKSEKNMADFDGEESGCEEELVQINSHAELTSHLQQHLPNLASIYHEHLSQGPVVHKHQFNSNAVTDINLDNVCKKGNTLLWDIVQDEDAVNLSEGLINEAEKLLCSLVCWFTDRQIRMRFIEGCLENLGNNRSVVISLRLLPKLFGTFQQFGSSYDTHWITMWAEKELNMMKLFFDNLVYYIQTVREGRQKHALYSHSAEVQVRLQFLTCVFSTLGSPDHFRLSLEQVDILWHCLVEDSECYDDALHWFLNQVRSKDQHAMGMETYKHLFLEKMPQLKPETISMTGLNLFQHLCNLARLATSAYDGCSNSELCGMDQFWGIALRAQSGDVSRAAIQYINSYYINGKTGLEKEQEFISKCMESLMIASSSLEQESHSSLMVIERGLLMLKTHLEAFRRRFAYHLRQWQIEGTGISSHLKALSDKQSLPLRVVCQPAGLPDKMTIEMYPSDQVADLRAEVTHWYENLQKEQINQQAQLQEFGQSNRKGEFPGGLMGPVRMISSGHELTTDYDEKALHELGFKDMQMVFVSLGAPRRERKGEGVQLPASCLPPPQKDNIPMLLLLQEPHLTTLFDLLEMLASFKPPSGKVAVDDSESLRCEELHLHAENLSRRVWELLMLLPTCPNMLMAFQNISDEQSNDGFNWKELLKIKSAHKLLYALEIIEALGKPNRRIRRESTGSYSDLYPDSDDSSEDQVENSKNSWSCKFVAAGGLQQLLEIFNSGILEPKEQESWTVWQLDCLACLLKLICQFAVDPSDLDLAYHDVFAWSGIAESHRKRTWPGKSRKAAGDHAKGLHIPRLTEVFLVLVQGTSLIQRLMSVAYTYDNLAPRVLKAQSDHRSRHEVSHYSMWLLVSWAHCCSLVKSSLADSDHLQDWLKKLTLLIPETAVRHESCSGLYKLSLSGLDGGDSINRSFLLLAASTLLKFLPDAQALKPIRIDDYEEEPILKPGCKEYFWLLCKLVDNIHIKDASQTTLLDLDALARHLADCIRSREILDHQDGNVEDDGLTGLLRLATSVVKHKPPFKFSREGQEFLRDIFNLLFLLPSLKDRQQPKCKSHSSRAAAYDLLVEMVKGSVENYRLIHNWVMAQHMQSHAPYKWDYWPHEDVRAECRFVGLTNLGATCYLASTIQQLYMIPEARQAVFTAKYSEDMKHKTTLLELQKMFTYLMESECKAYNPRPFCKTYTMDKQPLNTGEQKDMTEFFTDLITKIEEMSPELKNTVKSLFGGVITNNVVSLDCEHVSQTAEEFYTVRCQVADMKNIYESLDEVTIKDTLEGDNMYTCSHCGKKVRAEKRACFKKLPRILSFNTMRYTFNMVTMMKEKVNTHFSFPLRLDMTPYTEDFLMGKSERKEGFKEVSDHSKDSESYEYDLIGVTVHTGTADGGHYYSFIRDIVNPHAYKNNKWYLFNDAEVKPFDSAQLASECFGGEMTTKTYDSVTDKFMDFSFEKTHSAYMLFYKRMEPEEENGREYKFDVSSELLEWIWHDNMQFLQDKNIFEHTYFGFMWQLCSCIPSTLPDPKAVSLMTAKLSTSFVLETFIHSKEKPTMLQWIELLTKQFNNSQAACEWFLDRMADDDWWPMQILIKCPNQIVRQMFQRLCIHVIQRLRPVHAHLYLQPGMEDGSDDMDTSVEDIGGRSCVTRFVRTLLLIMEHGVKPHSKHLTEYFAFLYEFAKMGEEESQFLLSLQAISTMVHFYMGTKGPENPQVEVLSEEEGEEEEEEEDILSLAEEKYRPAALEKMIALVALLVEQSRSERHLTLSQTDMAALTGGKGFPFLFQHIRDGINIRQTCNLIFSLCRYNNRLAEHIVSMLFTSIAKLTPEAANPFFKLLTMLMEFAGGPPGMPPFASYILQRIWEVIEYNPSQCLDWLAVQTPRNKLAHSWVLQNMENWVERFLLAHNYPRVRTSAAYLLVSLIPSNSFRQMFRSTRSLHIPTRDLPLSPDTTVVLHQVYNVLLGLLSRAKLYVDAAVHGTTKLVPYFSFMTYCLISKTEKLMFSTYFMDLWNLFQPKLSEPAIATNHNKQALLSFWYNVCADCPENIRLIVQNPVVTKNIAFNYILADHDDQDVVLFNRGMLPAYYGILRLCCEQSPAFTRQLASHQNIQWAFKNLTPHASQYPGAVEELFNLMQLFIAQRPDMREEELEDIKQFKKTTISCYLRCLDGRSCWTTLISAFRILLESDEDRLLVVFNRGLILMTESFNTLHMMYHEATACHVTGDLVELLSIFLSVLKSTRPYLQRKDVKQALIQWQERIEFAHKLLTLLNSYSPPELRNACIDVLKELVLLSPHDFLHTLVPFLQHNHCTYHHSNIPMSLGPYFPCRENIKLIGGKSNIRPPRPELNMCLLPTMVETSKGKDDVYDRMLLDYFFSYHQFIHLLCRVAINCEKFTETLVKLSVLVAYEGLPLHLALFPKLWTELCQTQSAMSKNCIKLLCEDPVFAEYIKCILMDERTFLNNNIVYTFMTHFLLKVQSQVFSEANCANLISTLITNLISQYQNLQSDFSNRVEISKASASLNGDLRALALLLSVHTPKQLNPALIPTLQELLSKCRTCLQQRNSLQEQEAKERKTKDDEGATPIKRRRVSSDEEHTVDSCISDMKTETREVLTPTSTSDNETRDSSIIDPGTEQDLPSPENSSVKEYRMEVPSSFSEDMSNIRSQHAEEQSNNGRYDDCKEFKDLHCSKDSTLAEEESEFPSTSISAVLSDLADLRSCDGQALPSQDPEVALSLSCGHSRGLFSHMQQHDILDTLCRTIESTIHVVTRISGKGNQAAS
Method in brief: (§1)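 HEK293T lysate, 495 µg per sample in Tris/CHAPS/IGEPAL buffer with protease inhibitors, was treated in triplicate with fragment at 200 µM or vehicle for 3 h and then with Biotin-Ahx-Ub-VS at 0.5 µM final for 1 h. Labelled DUBs were NeutrAvidin-enriched, digested with LysC and trypsin, and run by diaPASEF LC-MS/MS. Spectronaut label-free quantities were global-median-normalised, and values are average log2 fragment/vehicle ratios by unpaired t-test on proteins with ≥2 unique peptides.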

[2] = molecular target: T1, USP36 (UniProt Q9P275)
T1 sequence (whole entry): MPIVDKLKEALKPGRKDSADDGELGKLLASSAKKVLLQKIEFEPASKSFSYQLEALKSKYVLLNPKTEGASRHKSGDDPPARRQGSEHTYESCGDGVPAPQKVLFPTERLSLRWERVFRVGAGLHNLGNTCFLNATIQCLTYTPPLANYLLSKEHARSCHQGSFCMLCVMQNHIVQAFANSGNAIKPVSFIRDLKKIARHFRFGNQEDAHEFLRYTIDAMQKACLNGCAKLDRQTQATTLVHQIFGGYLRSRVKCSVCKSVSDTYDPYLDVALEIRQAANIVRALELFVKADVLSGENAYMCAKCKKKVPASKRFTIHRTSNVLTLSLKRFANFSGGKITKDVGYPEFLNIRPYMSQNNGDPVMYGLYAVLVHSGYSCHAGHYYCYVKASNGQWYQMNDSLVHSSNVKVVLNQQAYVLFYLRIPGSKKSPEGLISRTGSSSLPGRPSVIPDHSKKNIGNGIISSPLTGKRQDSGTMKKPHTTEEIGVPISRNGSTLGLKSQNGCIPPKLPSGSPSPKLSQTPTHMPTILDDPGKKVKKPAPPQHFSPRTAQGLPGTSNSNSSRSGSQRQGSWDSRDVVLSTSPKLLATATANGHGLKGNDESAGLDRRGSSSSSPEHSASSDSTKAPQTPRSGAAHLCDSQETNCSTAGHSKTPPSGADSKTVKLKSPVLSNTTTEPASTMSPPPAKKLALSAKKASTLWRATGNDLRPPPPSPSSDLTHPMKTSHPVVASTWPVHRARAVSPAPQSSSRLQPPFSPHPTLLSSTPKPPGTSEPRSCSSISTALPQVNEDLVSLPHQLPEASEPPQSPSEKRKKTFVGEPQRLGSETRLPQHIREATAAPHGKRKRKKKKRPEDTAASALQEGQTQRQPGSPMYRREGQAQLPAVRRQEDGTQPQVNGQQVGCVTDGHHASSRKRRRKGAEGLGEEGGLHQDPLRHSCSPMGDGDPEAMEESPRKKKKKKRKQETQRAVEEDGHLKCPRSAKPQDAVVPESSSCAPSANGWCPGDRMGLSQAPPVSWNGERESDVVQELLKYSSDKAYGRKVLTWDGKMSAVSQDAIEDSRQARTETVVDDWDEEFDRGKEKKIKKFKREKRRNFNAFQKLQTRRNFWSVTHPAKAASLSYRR
Method in brief: as §1

[3] = molecular target: T2, USP38 (UniProt Q8NB14)
T2 sequence (whole entry): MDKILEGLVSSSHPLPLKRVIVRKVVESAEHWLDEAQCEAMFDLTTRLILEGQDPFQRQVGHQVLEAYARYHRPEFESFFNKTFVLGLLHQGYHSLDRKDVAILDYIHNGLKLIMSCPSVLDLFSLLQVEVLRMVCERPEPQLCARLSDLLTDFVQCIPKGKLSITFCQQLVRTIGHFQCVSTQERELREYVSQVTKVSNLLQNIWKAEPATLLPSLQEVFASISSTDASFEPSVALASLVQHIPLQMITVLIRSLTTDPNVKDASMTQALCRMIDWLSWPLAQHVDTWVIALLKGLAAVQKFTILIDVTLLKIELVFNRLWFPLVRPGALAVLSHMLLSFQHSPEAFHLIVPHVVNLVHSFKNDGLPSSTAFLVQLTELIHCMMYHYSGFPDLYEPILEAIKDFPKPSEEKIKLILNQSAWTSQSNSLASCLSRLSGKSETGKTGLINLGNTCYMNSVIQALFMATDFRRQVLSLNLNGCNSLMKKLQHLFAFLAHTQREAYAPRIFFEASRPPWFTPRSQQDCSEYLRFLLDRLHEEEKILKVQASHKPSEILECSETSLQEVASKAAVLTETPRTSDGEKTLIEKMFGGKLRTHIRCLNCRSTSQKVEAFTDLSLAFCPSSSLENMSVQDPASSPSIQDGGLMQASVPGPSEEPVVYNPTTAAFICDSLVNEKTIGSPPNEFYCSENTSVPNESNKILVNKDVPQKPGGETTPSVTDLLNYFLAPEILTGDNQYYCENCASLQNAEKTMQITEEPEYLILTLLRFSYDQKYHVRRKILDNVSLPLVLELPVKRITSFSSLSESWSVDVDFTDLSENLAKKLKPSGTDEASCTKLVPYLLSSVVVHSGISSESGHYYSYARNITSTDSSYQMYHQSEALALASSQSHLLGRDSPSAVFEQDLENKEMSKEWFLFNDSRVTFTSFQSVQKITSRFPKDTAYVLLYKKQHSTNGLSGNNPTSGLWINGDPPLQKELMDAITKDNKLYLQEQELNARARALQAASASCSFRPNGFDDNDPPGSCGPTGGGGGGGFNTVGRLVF
Method in brief: as §1

[4] = molecular target: T3, USP39 (UniProt Q53GS9)
T3 sequence (whole entry): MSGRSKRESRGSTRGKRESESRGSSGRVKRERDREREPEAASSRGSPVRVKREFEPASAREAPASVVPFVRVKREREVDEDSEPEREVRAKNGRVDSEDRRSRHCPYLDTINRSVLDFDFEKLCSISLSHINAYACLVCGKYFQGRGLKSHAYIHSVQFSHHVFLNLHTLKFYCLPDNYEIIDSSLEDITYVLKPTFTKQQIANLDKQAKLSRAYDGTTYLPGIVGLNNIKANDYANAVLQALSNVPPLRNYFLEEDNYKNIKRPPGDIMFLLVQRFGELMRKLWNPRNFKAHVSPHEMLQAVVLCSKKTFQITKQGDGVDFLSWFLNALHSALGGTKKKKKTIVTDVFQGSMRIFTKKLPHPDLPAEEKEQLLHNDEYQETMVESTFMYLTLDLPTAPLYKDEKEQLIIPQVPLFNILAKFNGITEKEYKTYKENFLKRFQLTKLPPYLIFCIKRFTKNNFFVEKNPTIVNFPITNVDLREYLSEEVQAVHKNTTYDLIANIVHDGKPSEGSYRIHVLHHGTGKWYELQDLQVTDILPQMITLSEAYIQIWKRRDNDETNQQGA
Method in brief: as §1

[5] = molecular target: T4, USP4 (UniProt Q13107)
T4 sequence (whole entry): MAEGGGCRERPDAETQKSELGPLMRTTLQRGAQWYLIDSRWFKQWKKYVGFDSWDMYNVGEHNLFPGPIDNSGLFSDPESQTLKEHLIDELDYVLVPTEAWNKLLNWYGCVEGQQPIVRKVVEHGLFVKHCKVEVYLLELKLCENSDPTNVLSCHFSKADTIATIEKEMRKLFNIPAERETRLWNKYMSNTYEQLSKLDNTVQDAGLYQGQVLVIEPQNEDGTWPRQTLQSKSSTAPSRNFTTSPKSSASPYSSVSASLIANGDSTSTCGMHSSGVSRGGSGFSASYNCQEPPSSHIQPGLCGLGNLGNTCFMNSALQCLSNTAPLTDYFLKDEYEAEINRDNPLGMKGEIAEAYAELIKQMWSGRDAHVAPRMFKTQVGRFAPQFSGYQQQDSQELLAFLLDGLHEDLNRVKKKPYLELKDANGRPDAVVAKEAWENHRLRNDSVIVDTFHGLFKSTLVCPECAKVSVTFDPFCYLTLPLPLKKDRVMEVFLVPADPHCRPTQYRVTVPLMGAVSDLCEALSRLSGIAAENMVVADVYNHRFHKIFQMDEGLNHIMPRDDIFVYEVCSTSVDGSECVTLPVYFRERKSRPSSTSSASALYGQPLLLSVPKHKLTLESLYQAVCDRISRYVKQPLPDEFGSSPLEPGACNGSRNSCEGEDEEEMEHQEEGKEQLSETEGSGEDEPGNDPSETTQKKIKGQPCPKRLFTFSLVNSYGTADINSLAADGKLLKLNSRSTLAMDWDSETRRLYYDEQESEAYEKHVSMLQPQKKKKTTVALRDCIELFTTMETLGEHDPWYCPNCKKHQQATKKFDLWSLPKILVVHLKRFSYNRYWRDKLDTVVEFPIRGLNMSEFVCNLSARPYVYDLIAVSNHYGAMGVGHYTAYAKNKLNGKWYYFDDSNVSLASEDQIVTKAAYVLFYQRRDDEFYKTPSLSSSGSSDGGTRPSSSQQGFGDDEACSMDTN
Method in brief: as §1

Measured: log2 ratio of Biotin-Ahx-Ub-VS probe labelling

CS(=O)(=O)c1ccc(CNC(=O)CCl)cc1
inactive: [1] -0.0991 | [2] -0.225 | [3] -0.0436 | [4] 0.204 | [5] -0.0105
